Laboratory results as given in the supplement of paper PMC9262897, “Low-cost anti-mycobacterial drug discovery using engineered E. coli” (Nature Communications, 2022).
Counter-ions that a name gives are not always drawn. ± gives the standard deviation of the averaged measurements.

How the values were obtained:
Test in all cases: growth (OD600 after 10 h); higher = more growth (less inhibition)
[1] = tested on: E. coli TESEC Alr+ wild-type control; conditions: compound 0.1 mM; raw OD600 reference: median of DMSO wells 0.241, cell-free background 0.041
Experimental: (§1)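 TESEC Mtb Alr E. coli, or the Alr+ wild-type control, in 384-well plates with Prestwick library compounds at 0.1 mM and 1% DMSO, across arabinose induction levels of 1E3 to 1E7 nM. Growth is read as OD600 after 10 h at 37 °C in triplicate biological replicates.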

E. coli TESEC Mtb Alr [2] = conditions: compound 0.1 mM
Experimental: as §1

E. coli TESEC Mtb Asd = conditions: compound 0.1 mM
Experimental: (§2)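 TESEC E. coli strains in which the native enzyme is deleted and replaced by arabinose-inducible Mtb Asd, DapB, CysH or TrpD, each grown in its selective medium. Strains were screened against the Prestwick library at 0.1 mM and 1% DMSO in 384-well format at low and high arabinose induction. Growth is read as OD600 after 10 h in triplicate.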

E. coli TESEC Mtb DapB = conditions: compound 0.1 mM
Experimental: as §2

[3] = tested on: E. coli TESEC Alr+ wild-type control; conditions: compound 0.1 mM; raw OD600 reference: median of DMSO wells 0.49, cell-free background 0.052
Experimental: (§3)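 TESEC Mtb Alr E. coli (ΔaraC ΔtolC ΔentC Δalr ΔdadX, arabinose-inducible Mtb Alr) or the Alr+ wild-type control strain, grown in defined M9-fructose medium without D-alanine in 96-well plates with Prestwick library compounds at 0.1 mM and 1% DMSO. Low Alr induction is 0.1 µM arabinose and high induction is 10 mM arabinose.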

E. coli TESEC Mtb Alr [4] = conditions: compound 0.1 mM; remark: listed apart in the source
Experimental: as §3

[5] = arabinose 1000 nM, raw OD600 reference: median of DMSO wells 0.294, cell-free background 0.041
[6] = arabinose 10000 nM, raw OD600 reference: median of DMSO wells 0.264, cell-free background 0.041
[7] = arabinose 100000 nM, raw OD600 reference: median of DMSO wells 0.201, cell-free background 0.041
[8] = arabinose 1000000 nM, raw OD600 reference: median of DMSO wells 0.193, cell-free background 0.041
[9] = arabinose 10000000 nM, raw OD600 reference: median of DMSO wells 0.146, cell-free background 0.041
[10] = arabinose induction (level): High, raw OD600 reference: median of DMSO wells 0.331, cell-free background 0.041
[11] = arabinose induction (level): Low, raw OD600 reference: median of DMSO wells 0.417, cell-free background 0.041
[12] = arabinose induction (level): High, raw OD600 reference: median of DMSO wells […], cell-free background 0.041
[13] = arabinose induction (level): Low, raw OD600 reference: median of DMSO wells 0.227, cell-free background 0.041
[14] = arabinose 100 nM, raw OD600 reference: median of DMSO wells 0.413, cell-free background 0.052
[15] = arabinose 10000000 nM, raw OD600 reference: median of DMSO wells […], cell-free background 0.052

Compound	growth [1]	growth (E. coli TESEC Mtb Alr [2]; [5])	growth (E. coli TESEC Mtb Alr [2]; [6])	growth (E. coli TESEC Mtb Alr [2]; [7])	growth (E. coli TESEC Mtb Alr [2]; [8])	growth (E. coli TESEC Mtb Alr [2]; [9])	growth (E. coli TESEC Mtb Asd; [10])	growth (E. coli TESEC Mtb Asd; [11])	growth (E. coli TESEC Mtb DapB; [12])	growth (E. coli TESEC Mtb DapB; [13])	growth [3]	growth (E. coli TESEC Mtb Alr [4]; [14])	growth (E. coli TESEC Mtb Alr [4]; [15])
O=C1CCC(N2C(=O)c3ccccc3C2=O)C(=O)N1 (centres undefined) [Thalidomide]	0.248 ± 0.0061	0.283 ± 0.0041	0.269 ± 0.014	0.204 ± 0.012	0.192 ± 0.0034	0.135 ± 0.0057	0.392 ± 0.098	0.461 ± 0.035	0.189 ± 0.016	0.24 ± 0.052	0.513 ± 0.072	0.424 ± 0.0084	0.346 ± 0.0072
CC(=O)OCC1=C(C(=O)O)N2C(=O)[C@@H](NC(=O)Cc3cccs3)[C@H]2SC1 [Cephalothin sodium salt]	0.305 ± 0.0066	0.334 ± 0.017	0.209 ± 0.0072	0.283 ± 0.03	0.172 ± 0.0079	0.174 ± 0.0022	0.421 ± 0.021	0.421 ± 0.058	0.206 ± 0.013	0.258 ± 0.0063	0.447 ± 0.04	0.332 ± 0.027	0.35 ± 0.015
Clc1ccccc1C(c1ccccc1)(c1ccccc1)n1ccnc1 [Clotrimazole]	0.03967 ± 0.00012	0.04147 ± 0.00015	0.0452 ± 0.00099	0.0437 ± 0.0032	0.0467 ± 0.00068	0.0448 ± 0.0032	0.0468 ± 0.00044	0.0472 ± 0.0021	0.0469 ± 0.0008	0.0488 ± 0.0015	0.0507 ± 0.0011	0.07627 ± 0.0006	0.0569 ± 0.00059
COC(=O)C1=C(C#N)NC(C)=C(C(=O)OC(C)C)C1c1cccc([N+](=O)[O-])c1 (centres undefined) [Nilvadipine]	0.148 ± 0.0031	0.203 ± 0.014	0.2569 ± 0.001	0.164 ± 0.014	0.0883 ± 0.002	0.149 ± 0.033	0.16 ± 0.0063	0.325 ± 0.029	0.208 ± 0.019	0.214 ± 0.015	0.212 ± 0.16	0.429 ± 0.0067	0.06 ± 0.0039
CN1CCCC(CC2c3ccccc3Sc3ccccc32)C1 (centres undefined) [Metixene hydrochloride]	0.0422 ± 0.00059	0.0424 ± 0.0015	0.0424 ± 0.00036	0.04217 ± 0.00038	0.04163 ± 0.00021	0.044 ± 0.0005	0.0629 ± 0.015	0.053 ± 0.0011	0.135 ± 0.07	0.0594 ± 0.0035	0.0609 ± 0.015	0.401 ± 0.0069	0.055 ± 0.0024
OC(CCN1CCCCC1)(c1ccccc1)C1CCCCC1 (centres undefined) [Trihexyphenidyl-D,L Hydrochloride]	0.222 ± 0.012	0.316 ± 0.019	0.265 ± 0.012	0.194 ± 0.0034	0.147 ± 0.0092	0.164 ± 0.0019	0.299 ± 0.04	0.43 ± 0.071	0.179 ± 0.016	0.22 ± 0.018	0.452 ± 0.031	0.4127 ± 0.0033	0.324 ± 0.024
Nc1nc2n[nH]nc2c(=O)[nH]1 [Azaguanine-8]	0.21 ± 0.0092	0.241 ± 0.0083	0.194 ± 0.0047	0.239 ± 0.0079	0.143 ± 0.0028	0.132 ± 0.009	0.397 ± 0.01	0.42 ± 0.044	0.235 ± 0.032	0.26 ± 0.084	0.3656 ± 0.0032	0.409 ± 0.026	0.245 ± 0.16
CN(C)CCOC(c1ccc(Cl)cc1)c1ccccn1 (centres undefined) [Carbinoxamine maleate salt]	0.2081 ± 0.00038	0.297 ± 0.017	0.265 ± 0.006	0.196 ± 0.034	0.187 ± 0.018	0.13 ± 0.011	0.259 ± 0.023	0.44 ± 0.01	0.193 ± 0.01	0.23 ± 0.016	0.438 ± 0.022	0.393 ± 0.015	0.332 ± 0.021
